Data as given in PubChem BioAssay (NCI).
Compounds without any hit were thinned out: in the full panel of roughly 83,000, 20% have a hit.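 Percent growth is the endpoint: 0 to 100 indicates growth inhibition (40 means 60% inhibition), 0 means no net growth, and negative values indicate cell death.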 The source made the active and inactive calls. The calls were made as follows: active = growth percent below 10; inactive = the rest.

Legend:
Test in all cases: NCI-60 one-dose screen, 48 h (100 = growth as untreated, 0 = no growth, -100 = all killed)
Conditions in all cases: 10 µM unless noted
NCI-H23 lung = system: NCI-H23 lung
NCI-H226 lung = system: NCI-H226 lung
NCI-H322M lung = system: NCI-H322M lung
HOP-62 NSCLC = system: HOP-62 NSCLC
NCI-H460 lung = system: NCI-H460 lung
HOP-92 NSCLC = system: HOP-92 NSCLC
NCI-H522 lung = system: NCI-H522 lung
A549/ATCC NSCLC = system: A549/ATCC NSCLC
786-0 renal = system: 786-0 renal
COLO 205 colon = system: COLO 205 colon
DU-145 prostate = system: DU-145 prostate
K-562 leukemia = system: K-562 leukemia
MALME-3M melanoma = system: MALME-3M melanoma
MDA-MB-231 breast = system: MDA-MB-231 breast
RXF 393 renal = system: RXF 393 renal
SF-268 CNS = system: SF-268 CNS
SF-295 CNS = system: SF-295 CNS
SF-539 CNS = system: SF-539 CNS
UACC-257 melanoma = system: UACC-257 melanoma
M14 melanoma = system: M14 melanoma

Compound	growth (NCI-H23 lung)	growth (NCI-H226 lung)	growth (NCI-H322M lung)	growth (HOP-62 NSCLC)	growth (NCI-H460 lung)	growth (HOP-92 NSCLC)	growth (NCI-H522 lung)	growth (A549/ATCC NSCLC)	growth (786-0 renal)	growth (COLO 205 colon)	growth (DU-145 prostate)	growth (K-562 leukemia)	growth (MALME-3M melanoma)	growth (MDA-MB-231 breast)	growth (RXF 393 renal)	growth (SF-268 CNS)	growth (SF-295 CNS)	growth (SF-539 CNS)	growth (UACC-257 melanoma)	growth (M14 melanoma)
Cc1[nH]c(C(=O)Nc2ccc(C(N)=O)cc2NC(C)C)c(Cl)c1Cl	85.8% (inactive)	91.6% (inactive)	98.7% (inactive)	104% (inactive)	93.1% (inactive)	72.7% (inactive)	79.3% (inactive)	85.5% (inactive)	91.1% (inactive)	122% (inactive)	100% (inactive)	85.8% (inactive)	94.4% (inactive)	90.1% (inactive)	94.7% (inactive)	86.5% (inactive)	100% (inactive)	92.8% (inactive)	96.2% (inactive)	87.6% (inactive)
CC/C(Cc1ccccc1)=C(\c1ccc(OCCN2CCCCCC2)cc1)c1ccc(OC(=O)NCc2ccccc2)cc1	74.9% (inactive)	90% (inactive)	96.6% (inactive)	82.8% (inactive)	5.51% (active)	56% (inactive)	84.7% (inactive)	64.4% (inactive)	58.4% (inactive)	-24.2% (active)	83.2% (inactive)	-11.8% (active)	61.3% (inactive)	74.4% (inactive)	77.4% (inactive)	77.3% (inactive)	107% (inactive)	79.7% (inactive)	77.6% (inactive)	56.3% (inactive)
COc1ccc2nc3ccccc3c(NCc3ccccc3)c2c1	21.5% (inactive)	34.4% (inactive)	29.5% (inactive)	33.6% (inactive)	6.31% (active)	-13.4% (active)	34.6% (inactive)	18.2% (inactive)	22.3% (inactive)	-19.1% (active)	22.5% (inactive)	5.75% (active)	22.5% (inactive)	27.8% (inactive)	5.86% (active)	44.2% (inactive)	19.7% (inactive)	11.8% (inactive)	27.1% (inactive)	26% (inactive)
O=C1Nc2ccc(F)cc2/C1=N/c1nnc(Sc2ccccc2)s1	87.4% (inactive)	90.7% (inactive)	103% (inactive)	94.7% (inactive)	95.6% (inactive)	96.9% (inactive)	77.2% (inactive)	96.8% (inactive)	105% (inactive)	119% (inactive)	105% (inactive)	79.7% (inactive)	110% (inactive)	87.1% (inactive)	110% (inactive)	94.2% (inactive)	108% (inactive)	88.5% (inactive)	100% (inactive)	99.2% (inactive)
COc1ccc(NC(=O)c2sc3nc(C)c(C(O)c4ccccc4)cc3c2N)cc1 (stereo not given)	28.7% (inactive)	57.9% (inactive)	56.8% (inactive)	28.2% (inactive)	10.1% (inactive)	78.9% (inactive)	10.2% (inactive)	24.9% (inactive)	40.7% (inactive)	-5.84% (active)	14.1% (inactive)	8.04% (active)	38% (inactive)	27.7% (inactive)	-7.22% (active)	50.3% (inactive)	23.1% (inactive)	-4.84% (active)	64.4% (inactive)	7.65% (active)
COc1ccc2c(c1)c(-c1nonc1-c1cn(C)c3ccc(OC)cc13)cn2C	59.2% (inactive)	75.1% (inactive)	71.1% (inactive)	32.4% (inactive)	12.6% (inactive)	55.6% (inactive)	18.5% (inactive)	39.2% (inactive)	54.5% (inactive)	32.9% (inactive)	70.9% (inactive)	13% (inactive)	41.7% (inactive)	49.5% (inactive)	70.9% (inactive)	54.2% (inactive)	30.4% (inactive)	33.9% (inactive)	62.4% (inactive)	16.6% (inactive)
CN(C)Cc1ccc(C(=O)Nc2ccc3ncnc(Nc4ccc(Oc5cccc(F)c5)c(Cl)c4)c3c2)cc1	49.5% (inactive)	80.2% (inactive)	4.65% (active)	45.1% (inactive)	-74.3% (active)	36.2% (inactive)	-29.6% (active)	8.26% (active)	-84.9% (active)	-53.3% (active)	7.69% (active)	-39.3% (active)	-80.6% (active)	-73.9% (active)	-80.4% (active)	-31% (active)	-41.7% (active)	-90.1% (active)	-58.3% (active)	-69.3% (active)
CC(C)(C)c1cc(C=Nc2cccc(C(F)(F)F)c2)c(O)c(C(C)(C)C)c1	88.5% (inactive)	91.4% (inactive)	95.3% (inactive)	95.7% (inactive)	107% (inactive)	90.9% (inactive)	73.5% (inactive)	84.1% (inactive)	107% (inactive)	119% (inactive)	107% (inactive)	70.2% (inactive)	108% (inactive)	98.3% (inactive)	94.3% (inactive)	90.1% (inactive)	97.4% (inactive)	101% (inactive)	78.7% (inactive)	100% (inactive)
CC/C=C1/C(=O)C=C[C@@H]1C/C=C\CCCC(=O)OC	74.8% (inactive)	88.1% (inactive)	108% (inactive)	90.5% (inactive)	97.9% (inactive)	91.3% (inactive)	-38.3% (active)	90.2% (inactive)	82.5% (inactive)	97.3% (inactive)	77.1% (inactive)	4.34% (active)	56.3% (inactive)	28.7% (inactive)	103% (inactive)	79.7% (inactive)	88.7% (inactive)	108% (inactive)	73.1% (inactive)	50.5% (inactive)
COc1ccc(Nc2ncccc2NC(=O)c2cn(Cc3cccc(Oc4ccccc4)c3)nn2)cc1OC	76% (inactive)	92.4% (inactive)	83.7% (inactive)	88% (inactive)	97.4% (inactive)	81.6% (inactive)	77.1% (inactive)	86.7% (inactive)	90.5% (inactive)	81.4% (inactive)	84% (inactive)	28.7% (inactive)	87.4% (inactive)	67.9% (inactive)	86.3% (inactive)	61.7% (inactive)	84.2% (inactive)	95% (inactive)	92.4% (inactive)	72.5% (inactive)
Cn1cc(-c2nonc2-c2c[nH]c3ccccc23)c2ccccc21	29.7% (inactive)	44.5% (inactive)	33.9% (inactive)	14.3% (inactive)	4.95% (active)	5.1% (active)	-5.43% (active)	18.3% (inactive)	23% (inactive)	-22.7% (active)	17.4% (inactive)	5.23% (active)	42.9% (inactive)	0.833% (active)	-3.69% (active)	25.8% (inactive)	8.43% (active)	-35.4% (active)	33.2% (inactive)	7.06% (active)
NS(=O)(=O)c1ccc(N/C=C/C(=O)c2cc3ccccc3oc2=O)cc1	88% (inactive)	86.9% (inactive)	92.9% (inactive)	84.7% (inactive)	96.8% (inactive)	76.1% (inactive)	96.3% (inactive)	97.1% (inactive)	96.1% (inactive)	102% (inactive)	109% (inactive)	94.8% (inactive)	85% (inactive)	85.2% (inactive)	102% (inactive)	95.5% (inactive)	103% (inactive)	93% (inactive)	110% (inactive)	89.5% (inactive)
O=S(=O)(c1ccccc1)N1CCCN(c2nc(-c3ccccc3)nc3nc(-c4ccccc4)oc23)CC1	107% (inactive)	109% (inactive)	96% (inactive)	104% (inactive)	110% (inactive)	105% (inactive)	98.5% (inactive)	105% (inactive)	102% (inactive)	116% (inactive)	119% (inactive)	110% (inactive)	105% (inactive)	108% (inactive)	115% (inactive)	111% (inactive)	105% (inactive)	104% (inactive)	109% (inactive)	109% (inactive)
Cc1ccc(S(=O)(=O)n2cc(C3C(Cl)C(=O)N3c3ccc(N4CCOCC4=O)cc3)c3ccccc32)cc1 (stereo not given)	52.5% (inactive)	72.3% (inactive)	86.7% (inactive)	67.6% (inactive)	97.2% (inactive)	49.8% (inactive)	63.7% (inactive)	79.6% (inactive)	86% (inactive)	108% (inactive)	63.6% (inactive)	22.5% (inactive)	56.4% (inactive)	16.5% (inactive)	65.5% (inactive)	57.9% (inactive)	82.5% (inactive)	28.1% (inactive)	74.3% (inactive)	25.7% (inactive)
